Screening results from PubChem.
Rows were chosen to be rich in hits. Some 12% of all compounds tested hit in one or more screens of this group.
LASV entry inh – inhibitors of Lassa virus binding or cell entry | actives 1.2% (n = 300,000) | AID 540256 | Potency, µM (series often up to 37.9 µM), for inactives: at the top dose activity change, negative = inhibition, actives largely listed as inhibitors | Lassa virus pseudotype entry inhibition, cell reporter; calls by dose curve; tested in HEK293 cells; note: potency is the fitted concentration of half-maximal effect; % is set by controls: 0 for no effect and ±100 for the full control effect; nearly all actives have a fitted effect of over 50% in size
CHX counter – counter-screen for Shiga toxin inhibitors: cycloheximide protein synthesis inhibition | cell reporter, cycloheximide protein synthesis inhibition counterscreen | max response, % | actives 12% (n = 300,000); in the data active = max response mostly above about 13%, no sharp cut-off; inactive = mostly below about 14%; note: read at 38.3 µM for the half of the compounds with a filed dose; 0% is about no effect
Shiga toxin inh – blocks Shiga toxin action in Vero cells. Vero cells, Shiga toxin protein synthesis inhibition reporter. inhibition, % at 38.7 µM. actives 9.2% (n = 290,000). AID 2315; in the data active = inhibition mostly above about 28%, no sharp cut-off; inactive = mostly below about 43%; note: 0% is about no effect
Marburg entry inh – Marburg virus entry inhibition | AID 540276 | Potency, µM (highest dose often 37.8 µM), inactives show at the top dose activity change, negative = inhibition, usual class: inhibitors | Marburg virus pseudotyped entry inhibition, cell reporter | actives 1.8% (n = 300,000); calls by dose curve; tested in HEK293 cells; note: potency is the fitted concentration of half-maximal effect; % is set by controls: 0 for no effect and ±100 for the full control effect
* = called active by the depositor; ? = inconclusive; · = no result given; [ ] = remark or other dose.

SMILES | LASV entry inh | CHX counter | Shiga toxin inh | Marburg entry inh
CCCCC(=O)Nc1ccc(NC(=O)c2ccc3c(c2)OCO3)cc1OC | 14.5% | 12.9 | 14.2 | 3.4%
O=C1CSC(c2cccc(F)c2)N1c1c(F)cccc1F (stereo unspecified) | 10.6%[46.1 µM] | 1.5 | -6.5 | -14.6%[46.1 µM]
CCOc1cc2c(cc1OC)C(NC(=O)c1ccco1)CC2=O (stereo unspecified) | 2.2%[46.1 µM] | -4.5 | -3.3 | 2.5%[46.1 µM]
Cc1ccnc(NC(=O)Nc2ccc(F)cc2)c1 | -22.0% | 34.6* | 68.8* | ?
Cc1ccccc1CN(C)C(C)C(=O)Nc1ccccc1F (stereo unspecified) | · | 2.6 | -8.5 | ·
COc1ccc2nc3cc(Cl)ccc3c(Nc3ccc(O)c(CN4CCN(C)CC4)c3)c2c1 | ? | · | · | 4.47µM*
Cc1cc(N2CCCCC2)nc2ccc(NC(=O)CCC(=O)NCCC(C)C)cc12 | 1.1% | 35.3* | 49.3* | ?
Cc1ccc(-c2nn3c(C)nnc3s2)cc1NC(=O)c1ccc(-c2ccc(Cl)cc2Cl)o1 | ? | -2.2 | -7.4 | 14.6µM*
O=C(COc1ccccc1)NCC(=O)Nc1ccc(S(=O)(=O)NCc2ccco2)cc1 | -8.0% | 1.5 | -18.7 | 3.7%
COc1ccc(-c2csc(NC(=O)COC(=O)c3ccco3)n2)cc1 | ? | 49.5* | 42.7* | ?
Cc1c(C)n(CCCN(C)C)c2ncnc(Nc3ccc(F)cc3)c12 | · | 6.6 | -3.1 | ·
Cc1ccccc1-n1c(SCc2csc(Nc3ccccc3)n2)nnc1-c1cccnc1 | -18.3% | -5.4 | -8.9 | ?
COc1cccc(OCc2cc(C(=O)N(Cc3nccn3C)C(C)C)no2)c1 | · | 11.1 | -2.2 | ·
CC(C)Cn1[nH]c2c3c(ccc2c1=O)C(=O)c1ccccc1C3=O | ? | 26.6* | 60.9 | -28.4%
CCN1CCN(C(c2ccccc2)c2nnnn2Cc2ccc3c(c2)OCO3)CC1 (stereo unspecified) | · | -2.8 | -7.1 | ·
O=C(Nc1nc(-c2ccccn2)cs1)C12CC3CC(CC(O)(C3)C1)C2 | ? | 33.5* | 90.7* | ?
Cc1cccc(CC(C)NC(=O)CCc2nnc(CCCCc3ccccc3)o2)n1 (stereo unspecified) | ? | -1.0 | -35.0 | 16.4%[46.1 µM]
Cc1ccc(NC(=O)CSc2c3c(nc4ccccc24)CCCC3)cc1F | -11.3%[46.1 µM] | · | · | -1.6%[46.1 µM]
CCCCNC(=O)CSc1nc(N)c(C(=O)Nc2ccc(OC)cc2)s1 | -25.4%[46.1 µM] | 29.7* | 27.8* | 11.5%[46.1 µM]
CCn1c(-c2cc(-c3ccc(C)c(C)c3)nc3ccccc23)n[nH]c1=S | · | 26.1* | 81.0* | ·
C[n+]1c2n(c3ccccc31)N=C(c1cc(C(C)(C)C)c(O)c(C(C)(C)C)c1)CS2 | ? | -4.3 | 15.7 | 11.2µM*
CCOC(=O)C1C(=O)C=C(c2ccc(NS(C)(=O)=O)cc2)CC1c1ccco1 (stereo unspecified) | 1.9% | 2.7 | 11.9 | 10.2%
CCOc1ccccc1-c1nc(-c2cc3ccc(C)cc3[nH]c2=O)no1 | -25.3% | -1.7 | 13.6 | -2.7%
C/C(=N/NC(=O)CNC(=O)c1ccco1)c1ccco1 | · | -3.2 | 4.4 | ·
Cc1cc(NC(=O)c2ccccc2)sc1C | ? | 33.2* | 55.7* | ?
SMILES | LASV entry inh | CHX counter | Shiga toxin inh | Marburg entry inh
Cc1ccc(N2C(=O)N(CC(=O)N3CCOCC3)C(=O)C2C)cc1 (stereo unspecified) | ? | 8.3 | 13.1 | ?
COc1ccc2cc(-c3cc(C(=O)OCC(=O)Nc4c(C)n(C)n(-c5ccccc5)c4=O)c4ccccc4n3)ccc2c1 | ? | 30.7* | 52.7* | ?
O=C(ONC(=O)C1C2C=CC(C2)C1C(=O)NOC(=O)c1ccccc1)c1ccccc1 (stereo unspecified) | 7.94µM* | · | · | 3.98µM*
COc1cccc(NC(=O)CSc2nnc(-c3cc(C)n(-c4ccccc4)c3C)o2)c1 | 13.6% | 48.3* | 101.2* | ?
CCOC(=O)/C(=N\Nc1cc(C(F)(F)F)ccc1Cl)N(CC)CC | ? | -3.0 | -9.4 | -4.3%
O=C(Nc1ccccc1C(=O)O)c1ccc2ccccc2n1 | 0.1% | 30.3* | 124.4* | -7.5%
COc1cccc(C(=O)Nc2cccc(-c3ccccc3)c2)c1 | · | 41.8* | 77.5* | ·
Cn1cccc1/C=C(/C#N)C(N)=S | ? | -5.1 | -13.3 | 8.5%
CC1CCN(CCCNC(=O)c2cc3c(s2)-c2ccccc2OC3)CC1 | · | -6.6 | 11.6 | ·
COC(=O)c1ccc(/C=N/Nc2nc(C)c(C)s2)cc1 | ? | 63.5* | 97.4* | ?
COCCNC(=O)C1(S(=O)(=O)c2ccccc2)CC=CC1 | · | 12.8* | 25.3 | ·
CN(C)c1ccc(/C=C2\C(=O)Nc3ccccc32)cc1 | ? | 76.4* | 78.4* | 2µM*
O=[N+]([O-])c1ccc(COc2ccccc2/C=N/O)cc1 | -14.1% | 44.9* | 89.5* | -4.1%
O=C(CCn1nnc2ccccc21)N1CCC(O)(c2cccc(F)c2)CC1 | 9.9% | 5.5 | 42.3 | 27.8%[46.1 µM]
Cc1ccc(NC(=S)NNC(=O)CSc2nc3ccccc3c(=O)n2-c2ccc(C)cc2)cc1 | -3.1% | -2.1 | -8.8 | -41.5%
COc1cccc(-c2ccc(SCC(=O)c3ccccc3)nn2)c1 | 9.9% | 21.2 | 48.1* | ?
COc1ccccc1-c1cc(C(=O)Nc2cccnc2)no1 | ? | 25.2* | 48.5* | ?
COc1ccc(NC(=O)CCCN2C(=O)C3CC=CCC3C2=O)cc1 (stereo unspecified) | -23.2% | 23.9* | 40.0* | ?
CCOc1ccc2c(c1)sc(N)[n+]2Cc1cc(C)cc2cccnc12 | ? | -7.1 | -13.6 | ?
CCc1ccc2oc(C(=O)NC3CCS(=O)(=O)C3)cc(=O)c2c1 (stereo unspecified) | · | -3.2 | -4.7 | ·
O=C(CN1C(=O)CSC1=O)Nc1ccc(N2CCOCC2)cc1 | 10.3% | -1.9 | -3.2 | ?
CC1=NNC(=O)/C1=C\c1cn(-c2ccccc2)nc1-c1ccc(F)cc1 | ? | 1.1 | 21.6 | 8.91µM*
Cc1ccc(S(=O)(=O)N2C(=O)CCC2C(=O)N2CCCCC2)cc1 (stereo unspecified) | · | -2.7 | 3.3 | ·
Cc1cc(OCC(=O)Nc2cccnc2)c2c(C)c(C)c(=O)oc2c1 | · | -0.7 | 13.1 | ·
CCOC(=O)N1CCN(C(=O)c2ccc3c(=O)n(Cc4ccc(Cl)cc4)c(=S)[nH]c3c2)CC1 | -6.9% | -1.7 | 10.4 | ?
SMILES | LASV entry inh | CHX counter | Shiga toxin inh | Marburg entry inh
CNc1c(NS(=O)(=O)c2cc(Cl)ccc2OC)c(=O)oc2ccccc12 | 0.2%[46.1 µM] | 4.5 | 3.5 | 9.5%[46.1 µM]
O=C(Cc1n[nH]c(=O)c2ccccc12)NC(c1ccccc1)c1ccccc1 | · | 16.0* | 39.4 | ·
Cc1ccccc1N(CC(=O)NCc1ccco1)C(=O)CCC(=O)Nc1nccs1 | -3.5% | -3.7 | 24.1 | 18.5%[46.1 µM]
N#Cc1c(-c2ccccc2)c(-c2ccccc2)nn(CC(=O)NNC(=O)Nc2ccc(Cl)c(Cl)c2)c1=O | -28.4% | 5.4 | -27.6 | ?
O=C(COc1ccccc1)n1nc(-c2ccc(Cl)cc2)nc1NCc1ccco1 | ? | 48.3* | 26.2* | ?
Cc1ccc(NC(=O)CN(C)C2CCCCC2)cc1Br | -17.9%[46.1 µM] | 7.2 | 11.0 | ?
S=C(Nc1cccc2ccccc12)N1CCN(c2ncccn2)CC1 | -27.8% | 24.3* | 43.9 | 11.2%
CCN(CC)CCNC(=O)c1cn(CC)c2ccc(S(=O)(=O)N3CCc4ccccc4C3)cc2c1=O | 18.4%[46.1 µM] | 7.5 | -6.6 | ?
COc1ccc(C(=O)Nc2ccc3nc4c(c(Nc5ccccc5OC)c3c2)CCCC4)c(OC)c1 | -3.7%[46.1 µM] | · | · | 2.51µM*
CCc1nn(C(C)C(=O)NCc2cccc(OC)c2)c(=O)c2cc3occc3n12 (stereo unspecified) | -8.3%[46.1 µM] | 2.5 | 0.9 | -24.2%[46.1 µM]
